Our source for the binding signal values is publication PMC7862700, “An all-to-all approach to the identification of sequence-specific readers for epigenetic DNA modifications on cytosine”.

What all share (assay): DAPPL (digital affinity profiling via proximity ligation, sequencing); 10 mM Tris-HCl pH 7.5, 50 mM NaCl, 1 mM DTT, 4% glycerol, room temperature, 30 min; GST-TFs on glutathione beads, 16-mer random dsDNA library, 0.1% formaldehyde crosslink after washing; high values mean tight binding
The target of one assay is T1, FEV (Homo sapiens, UniProt Q99581 1-238).
T1 sequence: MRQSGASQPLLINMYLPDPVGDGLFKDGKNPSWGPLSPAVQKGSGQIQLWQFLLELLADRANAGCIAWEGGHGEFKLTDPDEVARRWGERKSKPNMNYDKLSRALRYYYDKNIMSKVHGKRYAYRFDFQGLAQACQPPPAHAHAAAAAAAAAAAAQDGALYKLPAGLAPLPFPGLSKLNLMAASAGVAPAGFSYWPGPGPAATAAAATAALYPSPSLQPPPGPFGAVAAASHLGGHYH
The settings on record: protein: recombinant; tags: N-terminal GST; dsDNA, one strand shown. Put shortly: (§1)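 In yeast, human transcription factors were expressed with a GST fusion, then pulled down on glutathione beads and given DNA barcodes. Pooled with a tag-only sample, they were exposed to 200 nmole of a 16-mer random double-stranded DNA library (Tris/NaCl/DTT/glycerol buffer, room temperature, 30 min), washed, crosslinked with 0.1% formaldehyde, proximity-ligated using BsaI/T4 ligase for 1 h at 37 °C, PCR-amplified and read on an Illumina NextSeq500. Each hexamer's frequency of reads for a factor, divided by the matching frequency for the tag-only sample, gives the binding signal.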

A further assay concerns the target ETV5 (Homo sapiens, UniProt P41161 1-510). The settings on record: protein: recombinant; tags: N-terminal GST; dsDNA, one strand shown. Put shortly:
as §1

Another assay concerns the target HSF1 (Homo sapiens, UniProt Q00613 1-529). The settings on record: protein: recombinant; tags: N-terminal GST; chain copies: 3; dsDNA, one strand shown. In a few lines:
as §1

The target of a further assay is T2, SPIC (Homo sapiens, UniProt Q8N5J4 1-248).
T2 sequence: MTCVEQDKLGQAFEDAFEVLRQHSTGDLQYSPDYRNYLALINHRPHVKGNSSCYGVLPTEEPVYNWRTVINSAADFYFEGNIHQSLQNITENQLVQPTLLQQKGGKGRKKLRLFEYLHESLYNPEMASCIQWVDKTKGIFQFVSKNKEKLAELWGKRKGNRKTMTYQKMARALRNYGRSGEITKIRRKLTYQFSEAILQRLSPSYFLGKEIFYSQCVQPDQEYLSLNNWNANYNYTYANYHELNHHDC
The settings on record: protein: recombinant; tags: N-terminal GST; dsDNA, one strand shown. Put shortly:
as §1

A further assay addresses ELF4 (Homo sapiens, UniProt Q99607 1-663). The settings on record: protein: recombinant; tags: N-terminal GST; dsDNA, one strand shown. Put shortly:
as §1

The next assay deals with T3, ELK4 (Homo sapiens, UniProt P28324-2 1-405).
T3 sequence: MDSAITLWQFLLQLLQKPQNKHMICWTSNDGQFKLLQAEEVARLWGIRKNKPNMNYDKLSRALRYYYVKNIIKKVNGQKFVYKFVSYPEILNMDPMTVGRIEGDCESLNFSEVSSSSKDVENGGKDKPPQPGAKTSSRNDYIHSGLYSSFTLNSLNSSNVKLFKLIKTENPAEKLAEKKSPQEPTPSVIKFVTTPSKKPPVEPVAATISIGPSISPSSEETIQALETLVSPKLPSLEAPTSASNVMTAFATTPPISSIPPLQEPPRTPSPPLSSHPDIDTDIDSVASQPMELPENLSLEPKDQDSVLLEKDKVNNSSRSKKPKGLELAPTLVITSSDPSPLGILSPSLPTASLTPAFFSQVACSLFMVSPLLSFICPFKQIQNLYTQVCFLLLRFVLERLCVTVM
The settings on record: protein: recombinant; tags: N-terminal GST; dsDNA, one strand shown. Put shortly: as §1

The target of the next assay is T4, ETV2 (Homo sapiens, UniProt O00321 1-342).
T4 sequence: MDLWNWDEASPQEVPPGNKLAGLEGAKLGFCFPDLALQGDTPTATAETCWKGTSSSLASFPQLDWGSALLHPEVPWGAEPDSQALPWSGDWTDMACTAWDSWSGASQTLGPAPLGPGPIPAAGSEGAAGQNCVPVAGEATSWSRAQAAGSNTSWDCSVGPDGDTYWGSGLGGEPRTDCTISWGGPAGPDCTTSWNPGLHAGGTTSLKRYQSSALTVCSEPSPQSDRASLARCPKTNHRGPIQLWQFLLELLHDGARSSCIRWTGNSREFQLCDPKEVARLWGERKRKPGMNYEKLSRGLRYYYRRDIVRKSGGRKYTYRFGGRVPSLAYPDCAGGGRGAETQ
The settings on record: protein: recombinant; tags: N-terminal GST; dsDNA, one strand shown. In a few lines:
as §1

The target of a further assay is T5, ELF3 (Homo sapiens, UniProt P78545 1-371).
T5 sequence: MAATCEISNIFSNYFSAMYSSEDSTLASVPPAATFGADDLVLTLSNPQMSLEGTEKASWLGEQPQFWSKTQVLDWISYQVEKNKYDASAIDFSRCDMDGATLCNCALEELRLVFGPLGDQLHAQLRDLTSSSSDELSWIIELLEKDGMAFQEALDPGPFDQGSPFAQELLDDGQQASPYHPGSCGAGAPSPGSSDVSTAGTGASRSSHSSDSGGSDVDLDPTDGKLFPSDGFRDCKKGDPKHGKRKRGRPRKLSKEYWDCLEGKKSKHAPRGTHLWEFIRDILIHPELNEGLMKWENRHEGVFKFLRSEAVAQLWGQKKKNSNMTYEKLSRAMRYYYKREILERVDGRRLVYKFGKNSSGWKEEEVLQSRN
The settings on record: protein: recombinant; tags: N-terminal GST; dsDNA, one strand shown. Put shortly:
as §1

The target in another assay is CRX (Homo sapiens, UniProt O43186 1-299). The settings on record: protein: recombinant; tags: N-terminal GST; dsDNA, one strand shown. In a few lines:
as §1

The next assay concerns the target ETV1 (Homo sapiens, UniProt P50549 1-477). The settings on record: protein: recombinant; tags: N-terminal GST; dsDNA, one strand shown. In a few lines: as §1

ETV1, sequence (P50549 whole entry): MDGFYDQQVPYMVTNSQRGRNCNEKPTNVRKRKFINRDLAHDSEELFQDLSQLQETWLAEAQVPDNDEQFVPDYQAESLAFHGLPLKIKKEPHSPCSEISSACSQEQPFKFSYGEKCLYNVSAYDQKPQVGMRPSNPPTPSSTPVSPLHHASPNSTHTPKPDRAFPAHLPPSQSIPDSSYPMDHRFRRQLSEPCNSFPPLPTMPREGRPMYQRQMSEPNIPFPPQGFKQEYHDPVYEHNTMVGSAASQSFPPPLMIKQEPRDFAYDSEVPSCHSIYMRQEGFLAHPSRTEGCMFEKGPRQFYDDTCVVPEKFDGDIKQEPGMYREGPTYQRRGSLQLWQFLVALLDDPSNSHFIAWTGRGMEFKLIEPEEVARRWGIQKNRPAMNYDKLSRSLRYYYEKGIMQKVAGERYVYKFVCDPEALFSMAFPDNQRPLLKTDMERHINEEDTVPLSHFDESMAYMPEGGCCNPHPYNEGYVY
CRX, sequence (O43186 whole entry): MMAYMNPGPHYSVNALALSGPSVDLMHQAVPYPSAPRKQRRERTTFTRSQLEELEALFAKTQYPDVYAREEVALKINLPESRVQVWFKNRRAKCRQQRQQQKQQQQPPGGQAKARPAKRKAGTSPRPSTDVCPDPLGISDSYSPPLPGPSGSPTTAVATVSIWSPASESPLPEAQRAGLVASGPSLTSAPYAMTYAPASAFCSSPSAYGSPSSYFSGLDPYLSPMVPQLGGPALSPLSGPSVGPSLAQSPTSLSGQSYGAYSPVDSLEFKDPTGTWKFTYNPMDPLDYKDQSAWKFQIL
HSF1, sequence (Q00613 whole entry): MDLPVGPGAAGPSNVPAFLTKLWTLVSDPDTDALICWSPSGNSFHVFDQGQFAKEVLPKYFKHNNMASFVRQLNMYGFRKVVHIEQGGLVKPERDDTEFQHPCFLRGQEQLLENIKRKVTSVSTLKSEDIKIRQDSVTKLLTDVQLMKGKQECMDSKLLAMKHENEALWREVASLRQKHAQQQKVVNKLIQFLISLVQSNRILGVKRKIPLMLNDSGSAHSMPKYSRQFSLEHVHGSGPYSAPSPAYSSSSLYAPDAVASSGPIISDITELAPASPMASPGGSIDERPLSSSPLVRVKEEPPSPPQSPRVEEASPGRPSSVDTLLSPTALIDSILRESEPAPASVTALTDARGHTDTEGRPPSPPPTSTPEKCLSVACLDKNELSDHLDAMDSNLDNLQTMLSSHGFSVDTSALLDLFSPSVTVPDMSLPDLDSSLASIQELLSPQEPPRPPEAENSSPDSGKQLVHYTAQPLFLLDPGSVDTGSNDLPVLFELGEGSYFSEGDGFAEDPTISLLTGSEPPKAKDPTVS
ETV5, sequence (P41161 whole entry): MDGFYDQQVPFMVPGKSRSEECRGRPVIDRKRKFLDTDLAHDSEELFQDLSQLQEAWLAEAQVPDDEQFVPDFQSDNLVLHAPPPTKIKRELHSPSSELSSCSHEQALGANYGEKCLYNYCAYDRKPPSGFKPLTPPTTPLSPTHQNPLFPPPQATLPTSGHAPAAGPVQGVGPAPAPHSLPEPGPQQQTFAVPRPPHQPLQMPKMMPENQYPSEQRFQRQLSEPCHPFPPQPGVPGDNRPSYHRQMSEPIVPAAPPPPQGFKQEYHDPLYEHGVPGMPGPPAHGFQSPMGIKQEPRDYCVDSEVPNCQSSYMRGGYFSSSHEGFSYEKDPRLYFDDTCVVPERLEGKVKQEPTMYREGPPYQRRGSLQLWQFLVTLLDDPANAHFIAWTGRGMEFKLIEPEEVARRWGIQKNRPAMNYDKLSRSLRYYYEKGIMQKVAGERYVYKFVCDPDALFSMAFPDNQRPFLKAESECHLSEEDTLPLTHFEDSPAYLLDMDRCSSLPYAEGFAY
ELF4, sequence (Q99607 whole entry): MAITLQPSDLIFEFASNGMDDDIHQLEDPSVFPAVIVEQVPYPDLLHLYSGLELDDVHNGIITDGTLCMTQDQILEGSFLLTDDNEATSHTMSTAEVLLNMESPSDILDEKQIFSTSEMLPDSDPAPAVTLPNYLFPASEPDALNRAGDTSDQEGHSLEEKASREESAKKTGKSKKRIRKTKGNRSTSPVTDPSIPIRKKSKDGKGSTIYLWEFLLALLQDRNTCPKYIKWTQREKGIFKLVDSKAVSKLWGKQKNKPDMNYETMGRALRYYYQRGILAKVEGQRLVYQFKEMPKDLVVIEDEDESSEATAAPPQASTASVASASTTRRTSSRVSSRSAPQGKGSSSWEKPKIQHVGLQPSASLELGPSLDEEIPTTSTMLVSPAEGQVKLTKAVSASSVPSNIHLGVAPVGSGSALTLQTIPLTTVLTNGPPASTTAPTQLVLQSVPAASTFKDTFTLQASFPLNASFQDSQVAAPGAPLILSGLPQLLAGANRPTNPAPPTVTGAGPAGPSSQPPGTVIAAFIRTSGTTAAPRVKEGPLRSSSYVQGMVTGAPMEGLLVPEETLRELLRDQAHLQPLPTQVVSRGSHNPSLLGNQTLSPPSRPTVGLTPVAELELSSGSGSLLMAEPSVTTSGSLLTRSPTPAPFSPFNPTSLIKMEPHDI

Regarding CTATTG, the binding signal in the assay with FEV is 1.24 fold enrichment (6-mer frequency, TF over GST control); in the assay with ETV5 it was 1.31 fold enrichment (6-mer frequency, TF over GST control); in the assay with HSF1, 1.1 fold enrichment (6-mer frequency, TF over GST control); with SPIC it was 1.4 fold enrichment (6-mer frequency, TF over GST control); with ELF4, 1.28 fold enrichment (6-mer frequency, TF over GST control); in the assay with ELK4 it was 1.29 fold enrichment (6-mer frequency, TF over GST control). Moreover, the binding signal in the assay with ETV2 was 1.31 fold enrichment (6-mer frequency, TF over GST control); in the assay with ELF3 it was 1.39 fold enrichment (6-mer frequency, TF over GST control); with CRX, 1.14 fold enrichment (6-mer frequency, TF over GST control); with ETV1, 1.36 fold enrichment (6-mer frequency, TF over GST control).
With AGCCCC, the binding signal with FEV is 1.12 fold enrichment (6-mer frequency, TF over GST control); with ETV5, 1.14 fold enrichment (6-mer frequency, TF over GST control); in the assay with HSF1, 1.02 fold enrichment (6-mer frequency, TF over GST control); in the assay with SPIC it was 1.09 fold enrichment (6-mer frequency, TF over GST control); with ELF4 it was 1.07 fold enrichment (6-mer frequency, TF over GST control); with ELK4, 1.17 fold enrichment (6-mer frequency, TF over GST control). Besides, the binding signal with ETV2 was 1.23 fold enrichment (6-mer frequency, TF over GST control); with ELF3, 1.15 fold enrichment (6-mer frequency, TF over GST control); in the assay with CRX, 1.17 fold enrichment (6-mer frequency, TF over GST control); with ETV1, 1.02 fold enrichment (6-mer frequency, TF over GST control).
TCAATT: the binding signal in the assay with FEV is 1.16 fold enrichment (6-mer frequency, TF over GST control); in the assay with ETV5, 1.21 fold enrichment (6-mer frequency, TF over GST control); with HSF1, 1.1 fold enrichment (6-mer frequency, TF over GST control); in the assay with SPIC it was 1.14 fold enrichment (6-mer frequency, TF over GST control); with ELF4, 1.18 fold enrichment (6-mer frequency, TF over GST control); with ELK4, 1.08 fold enrichment (6-mer frequency, TF over GST control). For the same sequence, the binding signal with ETV2 is 1.24 fold enrichment (6-mer frequency, TF over GST control); in the assay with ELF3 it was 1.12 fold enrichment (6-mer frequency, TF over GST control); with CRX, 1.17 fold enrichment (6-mer frequency, TF over GST control); in the assay with ETV1 it was 1.14 fold enrichment (6-mer frequency, TF over GST control).
In the case of TTACGT, the binding signal with FEV is 1.04 fold enrichment (6-mer frequency, TF over GST control); with ETV5, 1.19 fold enrichment (6-mer frequency, TF over GST control); with HSF1, 1.21 fold enrichment (6-mer frequency, TF over GST control); in the assay with SPIC it was 1.07 fold enrichment (6-mer frequency, TF over GST control); in the assay with ELF4 it was 1.11 fold enrichment (6-mer frequency, TF over GST control); in the assay with ELK4, 1.12 fold enrichment (6-mer frequency, TF over GST control). The binding signal with ETV2 is 1.2 fold enrichment (6-mer frequency, TF over GST control); with ELF3, 1.14 fold enrichment (6-mer frequency, TF over GST control); with CRX, 1.74 fold enrichment (6-mer frequency, TF over GST control); in the assay with ETV1, 1.06 fold enrichment (6-mer frequency, TF over GST control).
For TTGCTC, the binding signal with FEV is 1.25 fold enrichment (6-mer frequency, TF over GST control); in the assay with ETV5, 1.41 fold enrichment (6-mer frequency, TF over GST control); in the assay with HSF1 it was 1.3 fold enrichment (6-mer frequency, TF over GST control); with SPIC, 1.34 fold enrichment (6-mer frequency, TF over GST control); with ELF4, 1.24 fold enrichment (6-mer frequency, TF over GST control); in the assay with ELK4 it was 1.16 fold enrichment (6-mer frequency, TF over GST control). Also, the binding signal in the assay with ETV2 was 1.4 fold enrichment (6-mer frequency, TF over GST control); in the assay with ELF3 it was 1.29 fold enrichment (6-mer frequency, TF over GST control); with CRX, 1.17 fold enrichment (6-mer frequency, TF over GST control); in the assay with ETV1, 1.21 fold enrichment (6-mer frequency, TF over GST control).
Regarding ATACTG, the binding signal with FEV is 1.04 fold enrichment (6-mer frequency, TF over GST control); with ETV5, 1.15 fold enrichment (6-mer frequency, TF over GST control); in the assay with HSF1, 1.06 fold enrichment (6-mer frequency, TF over GST control); in the assay with SPIC, 1.06 fold enrichment (6-mer frequency, TF over GST control); with ELF4, 1.16 fold enrichment (6-mer frequency, TF over GST control); with ELK4 it was 1.29 fold enrichment (6-mer frequency, TF over GST control). Moreover, the binding signal with ETV2 is 1.32 fold enrichment (6-mer frequency, TF over GST control); with ELF3 it was 1.18 fold enrichment (6-mer frequency, TF over GST control); in the assay with CRX, 1.11 fold enrichment (6-mer frequency, TF over GST control); in the assay with ETV1, 1.05 fold enrichment (6-mer frequency, TF over GST control).
For the sequence AAGATA, the binding signal with FEV is 1.08 fold enrichment (6-mer frequency, TF over GST control); with ETV5, 1.14 fold enrichment (6-mer frequency, TF over GST control); with HSF1, 1.33 fold enrichment (6-mer frequency, TF over GST control); with SPIC, 1.06 fold enrichment (6-mer frequency, TF over GST control); with ELF4, 1.16 fold enrichment (6-mer frequency, TF over GST control); with ELK4, 1.12 fold enrichment (6-mer frequency, TF over GST control). Moreover, the binding signal was 1.16 fold enrichment (6-mer frequency, TF over GST control) with ETV2; 1.03 fold enrichment (6-mer frequency, TF over GST control) with ELF3; 1.53 fold enrichment (6-mer frequency, TF over GST control) in the assay with CRX; 1.2 fold enrichment (6-mer frequency, TF over GST control) with ETV1.
